# Laboratory results: PubChem BioAssay (NCATS)
# Inconclusive results are not listed. A call without a number means that no potency is given here. Values without a mark were called inactive. Calls of active or inactive are those of the source. Calls come from the whole dose curve; as a rule, active = well fitted curve in the direction sought with a large enough effect; inconclusive = small, poorly fitted or top-dose-only effect, or another doubt; inactive = no such curve, though single readings can be large; an effect the other way counts as inactive or inconclusive.
# Columns and labels:
# CRL-7250 = normal cell line; experiment: Cytotoxic Profiling of Annotated Libraries Using Quantitative High-Throughput Screening (AID 1296008); conditions: Five cell lines viability, CellTiter-Glo ATP luminescence, 48-72 h; max response: active compounds read low; note: nearly all actives have a fitted effect of over 60% in size; note: potency is the fitted concentration of half-maximal effect
# How it was run: (§1)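 Cells exposed to compounds for 48 or 72 hr at 37 degrees Celsius. Viability read as ATP-coupled luminescence with CellTiter-Glo after 10 min at room temperature.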
# HEK293 = experiment: as above; conditions: Five cell lines viability, CellTiter-Glo ATP luminescence, 48-72 h; max response: active compounds read low
# How it was run: as §1
# NIH3T3 [1] = experiment: as above; conditions: Five cell lines viability, CellTiter-Glo ATP luminescence, 48-72 h; max response: active compounds read low
# How it was run: as §1
# C33A = experiment: Primary qHTS to identify gynecologic anti-cancer compounds using libraries of approved drugs and bioactive compounds (AID 1345084); conditions: Gynecologic cancer cell panel viability, ATPlite luminescence, 48 h; series mostly up to 57.5 µM; note: nearly all actives have a fitted effect of over 55% in size; note: potency is the fitted concentration of half-maximal effect
# How it was run: (§2)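 ATP-based viability (ATPlite), 1,000 cells/well, 16 h pre-incubation, 48 h compound at 37 C, 5% CO2, 15 min RT before read.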
# CASKI = experiment: as above; conditions: Gynecologic cancer cell panel viability, ATPlite luminescence, 48 h; series mostly up to 57.5 µM
# How it was run: as §2
# Es-2 = experiment: as above; conditions: Gynecologic cancer cell panel viability, ATPlite luminescence, 48 h; series mostly up to 57.5 µM
# How it was run: as §2
# HeLa = experiment: as above; conditions: Gynecologic cancer cell panel viability, ATPlite luminescence, 48 h; series mostly up to 57.5 µM
# How it was run: as §2
# Hek293T = experiment: as above; conditions: Gynecologic cancer cell panel viability, ATPlite luminescence, 48 h, control line for the selectivity index; series mostly up to 57.5 µM
# How it was run: as §2
# JEG-3 = experiment: as above; conditions: Gynecologic cancer cell panel viability, ATPlite luminescence, 48 h; series mostly up to 57.5 µM
# How it was run: as §2
# OV90 = experiment: as above; conditions: Gynecologic cancer cell panel viability, ATPlite luminescence, 48 h; series mostly up to 57.5 µM
# How it was run: as §2
# CAOV3 = experiment: as above; conditions: Gynecologic cancer cell panel viability, ATPlite luminescence, 48 h; series mostly up to 57.5 µM
# How it was run: as §2
# HaCat [2] = experiment: Cytotoxic Profiling of Annotated Libraries Using Quantitative High-Throughput Screening (AID 1296008); conditions: Five cell lines viability, CellTiter-Glo ATP luminescence, 48-72 h; max response: active compounds read low; note: nearly all actives have a fitted effect of over 60% in size; note: potency is the fitted concentration of half-maximal effect
# How it was run: as §1
# KB-3-1 = experiment: as above; conditions: Five cell lines viability, CellTiter-Glo ATP luminescence, 48-72 h; max response: active compounds read low
# How it was run: as §1
# HACAT [3] = experiment: qHTS assay to identify novel small-molecules to repurpose for Merkel cell carcinoma treatment (AID 1296009); conditions: MCC and control cell lines, CellTiter-Glo viability, 72 h; at 44.8 µM (top of the series) unless noted; note: nearly all actives have a fitted effect of over 60% in size
# How it was run: (§3)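 Cells were incubated with compound for 72 hr at 37 degree celsius before CellTiter-Glo addition. Luminescence was normalized with no-cell wells as full cytotoxicity and DMSO as baseline.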
# NIH3T3 [4] = experiment: as above; conditions: MCC and control cell lines, CellTiter-Glo viability, 72 h; series mostly up to 44.8 µM
# How it was run: as §3
compound,measurement,setting,value
Cc1noc(-c2ccc(-c3ccc(CC(=O)O)cc3)cc2)c1NC(=O)O[C@H](C)c1ccccc1Cl,max response,CRL-7250,-11.1%
same,max response,HEK293,-3.72%
same,Potency,NIH3T3 [1],7.31 µM (active)
same,Potency,C33A,inactive
same,Potency,CASKI,inactive
same,Potency,Es-2,inactive
same,Potency,HeLa,inactive
same,Potency,Hek293T,inactive
same,Potency,JEG-3,inactive
same,Potency,OV90,inactive
CCn1c2ccccc2c2cc(Nc3ccnc(NCCCN4CCOCC4)n3)ccc21,Potency,CRL-7250,18.4 µM (active)
same,Potency,HEK293,9.2 µM (active)
same,Potency,C33A,inactive
same,Potency,CASKI,inactive
same,Potency,HeLa,inactive
O=C(NO)c1cnc(N2CCN(S(=O)(=O)c3ccc4ccccc4c3)CC2)nc1,Potency,CRL-7250,7.96 µM (active)
same,max response,HEK293,-106%
same,Potency,NIH3T3 [1],2.24 µM (active)
same,Potency,CAOV3,inactive
same,Potency,OV90,3.98 µM (active)
C[C@@H]1O[C@@H](O[C@H]2[C@H](OC(=O)[C@]34CCC(C)(C)C[C@H]3C3=CCC5[C@@]6(C)C[C@H](O)[C@H](O[C@@H]7O[C@H](CO)[C@@H](O)[C@H](O)[C@H]7O)[C@](CO)(C(=O)O)C6CC[C@@]5(C)[C@]3(C)C[C@H]4O)OC[C@H](O)[C@@H]2O)[C@H](O)[C@H](O)[C@H]1O[C@@H]1OC[C@@H](O)[C@H](O[C@@H]2OC[C@](O)(CO)[C@H]2O)[C@H]1O (some centres not stated),Potency,CRL-7250,1.38 µM (active)
same,Potency,HEK293,0.692 µM (active)
same,"activity change, negative = cytotoxicity",CAOV3,-2.46% [at 6.55 µM]
same,"activity change, negative = cytotoxicity",CASKI,-28.8% [at 6.55 µM]
same,Potency,Es-2,2.82 µM (active)
same,"activity change, negative = cytotoxicity",OV90,-28.6% [at 6.55 µM]
CN1CCN(C2CCN(C(=O)Nc3cc(Oc4ccc(NC(=O)C5(C(=O)Nc6ccc(F)cc6)CC5)c(F)c4)ccn3)CC2)CC1,Potency,CRL-7250,9.2 µM (active)
same,Potency,HEK293,13 µM (active)
same,Potency,NIH3T3 [1],2.59 µM (active)
same,Potency,C33A,inactive
same,Potency,CASKI,inactive
same,Potency,HeLa,inactive
same,Potency,Hek293T,inactive
C=C1C(=O)O[C@H]2/C=C(/C)[C@@H](OC(C)=O)C/C=C(\C)C[C@@H](OC(=O)/C(=C/C)COC(=O)/C(=C/C)CO)[C@@H]12,Potency,CRL-7250,8.93 µM (active)
same,Potency,HEK293,3.17 µM (active)
same,Potency,CAOV3,8.91 µM (active)
same,Potency,HeLa,inactive
same,Potency,OV90,inactive
OC1C=C2C3CN(Cc4cc5c(cc43)OCO5)C2CC1O (configuration not stated),Potency,CRL-7250,8.2 µM (active)
same,Potency,HEK293,6.51 µM (active)
same,Potency,CAOV3,inactive
same,Potency,CASKI,inactive
same,Potency,Es-2,25.1 µM (active)
same,Potency,Hek293T,8.91 µM (active)
same,Potency,JEG-3,inactive
COc1cc2c(cc1OC(C)C)[C@H](c1ccc(Cl)cc1)N(c1ccc(N(C)CC3CCC(N4CCN(C)C(=O)C4)CC3)cc1)C(=O)C2 (some centres not stated),Potency,CRL-7250,18.4 µM (active)
same,max response,HEK293,-97.2%
same,Potency,C33A,inactive
same,Potency,CAOV3,inactive
same,Potency,CASKI,inactive
same,Potency,Es-2,inactive
same,Potency,HeLa,inactive
same,Potency,Hek293T,inactive
same,Potency,JEG-3,inactive
same,Potency,OV90,inactive
CNCCC(c1cccs1)c1ccc(O)c2ccccc12 (configuration not stated),max response,CRL-7250,3.5%
same,outcome,HaCat [2],inactive
same,max response,KB-3-1,6.48%
same,outcome,NIH3T3 [1],inactive
same,outcome,HACAT [3],inactive
same,Potency,NIH3T3 [4],inactive
same,Potency,C33A,inactive
same,Potency,CAOV3,inactive
same,Potency,CASKI,inactive
same,Potency,Es-2,inactive
same,Potency,HeLa,inactive
same,Potency,Hek293T,inactive
C=C1C(=O)O[C@@H]2[C@H]3C(C)=CC(=O)C3=C(C)CC[C@@H]12,Potency,CRL-7250,7.31 µM (active)
same,Potency,HEK293,2.06 µM (active)
same,Potency,HeLa,inactive
Cc1[nH]c2ccc(F)cc2c1-c1nc2c3cccnc3c3ncccc3c2[nH]1,Potency,CRL-7250,3.66 µM (active)
same,Potency,HEK293,4.61 µM (active)
same,Potency,NIH3T3 [1],14.6 µM (active)
same,Potency,CAOV3,3.98 µM (active)
same,Potency,Es-2,14.1 µM (active)
same,Potency,HeLa,inactive
same,Potency,JEG-3,inactive
same,Potency,OV90,5.62 µM (active)
CC(C)(O)/C=C/C(=O)[C@](C)(O)[C@H]1[C@H](O)C[C@@]2(C)[C@@H]3CC=C4[C@@H](C[C@H](O[C@@H]5O[C@H](CO)[C@@H](O)[C@H](O)[C@H]5O)C(=O)C4(C)C)[C@]3(C)C(=O)C[C@]12C,max response,CRL-7250,-1.87%
same,max response,HEK293,-10.4%
same,outcome,NIH3T3 [1],inactive
same,Potency,C33A,inactive
same,Potency,CASKI,inactive
same,Potency,Es-2,inactive
same,Potency,HeLa,inactive
same,Potency,Hek293T,inactive
same,Potency,JEG-3,inactive
same,Potency,OV90,inactive
C=C1C(=O)O[C@H]2C3=C(C)CCC[C@]3(C)C(=O)C[C@@H]12,Potency,CRL-7250,18.4 µM (active)
same,Potency,HEK293,5.8 µM (active)
same,Potency,NIH3T3 [1],16.4 µM (active)
same,Potency,CAOV3,31.6 µM (active)
same,Potency,Es-2,31.6 µM (active)
same,Potency,HeLa,inactive
same,Potency,JEG-3,inactive
C=C1C(=O)OC2/C=C(\COC(C)=O)CC/C=C(\C=O)CC(OC(=O)CC(C)C)C12 (configuration not stated),Potency,CRL-7250,7.96 µM (active)
same,Potency,HEK293,2.82 µM (active)
same,Potency,CASKI,inactive
same,Potency,HeLa,inactive
same,Potency,Hek293T,8.91 µM (active)
COCC(=O)NC/C=C/c1ccc2ncnc(Nc3ccc(Oc4ccc(C)nc4)c(C)c3)c2c1,Potency,CRL-7250,9.2 µM (active)
same,Potency,HEK293,14.6 µM (active)
same,Potency,C33A,inactive
same,Potency,Es-2,inactive
same,Potency,HeLa,inactive
same,Potency,Hek293T,inactive
same,Potency,JEG-3,inactive
same,Potency,OV90,inactive
CN(C)CCOC(C)(c1ccccc1)c1ccc(Cl)cc1 (configuration not stated),Potency,CRL-7250,25.9 µM (active)
same,Potency,HEK293,20.6 µM (active)
same,Potency,C33A,inactive
same,Potency,CASKI,inactive
same,Potency,Es-2,inactive
same,Potency,HeLa,inactive
same,Potency,Hek293T,inactive
same,Potency,JEG-3,inactive
same,Potency,OV90,inactive
